Measured values as given in the supplement of paper PMC10849652.
Of roughly 8,800 targets only a part is listed; those with a hit were picked by preference. About 0.5% of all pairs of compound and target were hits.

What was measured:
Assay in all cases: log2 fold change, soluble protein after heating vs DMSO (PISA); higher = thermal stabilisation; K562 lysate, 10 uM; active = over 0.2 and 3.5 SD of the protein, either way, in both replicates (recomputed)
erlotinib = compound: C#Cc1cccc(Nc2ncnc3cc(OCCOC)c(OCCOC)cc23)c1 [erlotinib]
Summary of the method: (§1)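 Values give the log-two fold change in thermal stability against solvent controls, from duplicates. Crude K562 extract at 1 mg/mL protein, made by dounce homogenisation in PBS pH 7.4 with 1 mM MgCl2, was treated with 10 μM compound for 30 min. After 3 min heating across 48°C-58°C, aliquots were pooled, adjusted to 0.5% NP-40 at 4°C and centrifuged at 21,000xg for 90 min. The supernatant was measured by TMTpro 16plex LC-MS/MS with channel sums equalised.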

[1] = compound: C/C(=N\NC(=O)C1=CC(=CC=C1)S(=O)(=O)N2CCOCC2)/C3=C(C=CC(=C3)Cl)O
Summary of the method: as §1

[2] = compound: C1=CC(=CC=C1C2=NC3=C(N2)C=C(C=C3)C(=O)N)OC4=CC=C(C=C4)Cl
Summary of the method: as §1

[3] = compound: C1=CC2=C(C=CC(=C2)/C=C\3/C(=O)NC(=NCC4=CC=CS4)S3)N=C1
Summary of the method: as §1

[4] = compound: C1=CC2=NC=CN=C2C=C1/C=C/3\C(=O)NC(=O)S3
Summary of the method: as §1

[5] = compound: C1=CC=C(C=C1)C2=NC(=C(N2)C3=CC=NC=C3)C4=CC(=C(C=C4)Cl)O
Summary of the method: as §1

[6] = compound: C1=CC=C2C(=C1)C3=NNC4=CC=CC(=C43)C2=O
Summary of the method: as §1

[7] = compound: C1CCN(C1)C(=O)NC2=CC=CC(=C2)NC3=NC=C(C(=N3)NCCC4=CN=CN4)Br
Summary of the method: as §1

[8] = compound: C1CN(CCC1(CC2=CC=C(C=C2)Cl)N)C3=NC=NC4=C3C=CN4
Summary of the method: as §1

IRAK-1-4 Inhibitor I = compound: C1COCCN1CCN2C3=CC=CC=C3N=C2NC(=O)C4=CC(=CC=C4)[N+](=O)[O-] [IRAK-1-4 Inhibitor I]
Summary of the method: as §1

ibrutinib = compound: C=CC(=O)N1CCC[C@@H](n2nc(-c3ccc(Oc4ccccc4)cc3)c3c(N)ncnc32)C1 [ibrutinib]
Summary of the method: as §1

[9] = compound: CC(=O)c1cnc2ccc(-c3cc(Cl)c(O)c(Cl)c3)nc2c1N[C@H]1CC[C@H](CN(C)C)CC1
Summary of the method: as §1

ralimetinib = compound: CC(C)(C)Cn1c(N)nc2ccc(-c3[nH]c(C(C)(C)C)nc3-c3ccc(F)cc3)nc21 [ralimetinib]
Summary of the method: as §1

[10] = compound: CC(C)(O)CC(=O)NCCn1ccc2ncnc(Nc3ccc(Oc4cccc(C(F)(F)F)c4)c(Cl)c3)c21
Summary of the method: as §1

[11] = compound: CC(C)C1=C2N=C(C=C(N2N=C1)NCC3=CC=CC=C3)NCCCCCCN
Summary of the method: as §1

[12] = compound: CC1=C(C(CC(=O)N1)C2=CC=C(C=C2)C(F)(F)F)C(=O)NC3=C(C=C4C(=C3)C=NN4)F
Summary of the method: as §1

[13] = compound: CC1=C(C2=C(C=C1)C(=O)C3=CC=CC=C3N2CCCN)C
Summary of the method: as §1

[14] = compound: CC1=C(C=C(C=C1)NC(=O)C2=CC(=CC=C2)C(C)(C)C#N)NC3=CC4=C(C=C3)N=CN(C4=O)C
Summary of the method: as §1

[15] = compound: CC1=C(C=C(C=C1)NC(=O)C2=CC(=CC=C2)N(C)C)NC(=O)C3=CC=C(C=C3)O
Summary of the method: as §1

[16] = compound: CC1=CC=C(C=C1)SC2=C3C=C(SC3=CN=C2)C(=O)N
Summary of the method: as §1

Measured: log2 fold change

ISCA1 isoform 2 (UniProt Q9BUE6)
Sequence of UniProt Q9BUE6 (Q9BUE6 whole entry, looked up): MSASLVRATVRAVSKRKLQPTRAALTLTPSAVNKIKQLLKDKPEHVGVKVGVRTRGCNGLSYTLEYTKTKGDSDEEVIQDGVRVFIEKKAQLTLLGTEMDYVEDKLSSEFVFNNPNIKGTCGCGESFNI
inactive: erlotinib -0.025 | [1] -0.036 | [2] 0.021 | [3] -0.007 | [4] -0.04 | [5] -0.033 | [6] -0.013 | [7] 0.003 | [8] -0.031 | IRAK-1-4 Inhibitor I 0.031 | ibrutinib 0.049 | [9] -0.001 | ralimetinib 0.04 | [10] -0.028 | [11] -0.069 | [12] -0.276 | [13] -0.006 | [14] 0.031 | [15] -0.029 | [16] -0.016

HDLBP, A0A024R4E5
inactive: erlotinib 0.043 | [1] 0.008 | [2] 0.02 | [3] -0.001 | [4] -0.024 | [5] -0.001 | [6] -0.046 | [7] -0.003 | [8] 0.004 | IRAK-1-4 Inhibitor I -0.005 | ibrutinib -0.034 | [9] -0.007 | ralimetinib 0.029 | [10] -0.014 | [11] -0.012 | [12] 0.007 | [13] -0.004 | [14] -0.009 | [15] 0.042 | [16] 0.003

HSD17B12 (UniProt Q53GQ0)
Sequence of UniProt Q53GQ0 (Q53GQ0 whole entry, looked up): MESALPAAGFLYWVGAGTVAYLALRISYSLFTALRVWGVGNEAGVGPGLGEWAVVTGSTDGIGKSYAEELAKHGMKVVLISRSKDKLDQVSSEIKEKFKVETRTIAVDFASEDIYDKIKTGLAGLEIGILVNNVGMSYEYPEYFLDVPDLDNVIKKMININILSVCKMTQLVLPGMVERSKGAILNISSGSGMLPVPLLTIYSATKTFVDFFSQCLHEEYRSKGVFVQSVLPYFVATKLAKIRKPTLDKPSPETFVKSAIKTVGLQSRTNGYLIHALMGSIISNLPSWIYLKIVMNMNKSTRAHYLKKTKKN
inactive: erlotinib -0.018 | [1] -0.026 | [2] -0.03 | [3] -0.018 | [4] 0.036 | [5] 0.006 | [6] -0.006 | [7] -0.022 | [8] 0.047 | IRAK-1-4 Inhibitor I 0.03 | ibrutinib -0.016 | [9] 0.004 | ralimetinib -0.026 | [10] 0.048 | [11] 0.069 | [12] 0 | [13] 0.024 | [14] -0.036 | [15] 0.049 | [16] 0.003

GPA33 (UniProt Q99795)
Sequence of UniProt Q99795 (Q99795 whole entry, looked up): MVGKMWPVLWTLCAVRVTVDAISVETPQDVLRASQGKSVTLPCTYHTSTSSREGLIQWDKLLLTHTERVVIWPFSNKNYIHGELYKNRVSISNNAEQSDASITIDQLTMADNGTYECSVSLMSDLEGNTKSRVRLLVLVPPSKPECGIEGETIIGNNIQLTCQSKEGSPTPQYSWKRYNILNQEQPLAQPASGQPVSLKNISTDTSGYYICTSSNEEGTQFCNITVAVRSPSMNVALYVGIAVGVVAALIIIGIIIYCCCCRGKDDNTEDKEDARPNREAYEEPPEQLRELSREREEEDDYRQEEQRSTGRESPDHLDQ
inactive: erlotinib -0.014 | [1] 0.082 | [2] -0.002 | [3] -0.091 | [4] -0.032 | [5] -0.05 | [6] -0.151 | [7] 0.001 | [8] 0.046 | IRAK-1-4 Inhibitor I 0.024 | ibrutinib 0.037 | [9] -0.029 | ralimetinib 0.188 | [10] -0.123 | [11] -0.067 | [12] -0.091 | [13] 0 | [15] -0.024 | [16] 0.026

ICAM2 (UniProt P13598)
Sequence of UniProt P13598 (P13598 whole entry, looked up): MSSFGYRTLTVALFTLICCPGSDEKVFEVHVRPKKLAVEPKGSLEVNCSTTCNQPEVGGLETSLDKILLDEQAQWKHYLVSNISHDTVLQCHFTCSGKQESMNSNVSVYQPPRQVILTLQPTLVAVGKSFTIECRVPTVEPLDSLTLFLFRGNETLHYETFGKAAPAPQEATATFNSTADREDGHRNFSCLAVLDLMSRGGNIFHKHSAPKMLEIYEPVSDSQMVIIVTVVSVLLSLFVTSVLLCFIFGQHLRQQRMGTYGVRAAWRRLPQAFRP
inactive: erlotinib 0.004 | [1] -0.022 | [2] 0.023 | [3] -0.029 | [4] -0.01 | [5] -0.011 | [6] 0.021 | [7] 0.032 | [8] 0.005 | IRAK-1-4 Inhibitor I 0.061 | ibrutinib 0.058 | [9] 0.043 | ralimetinib 0.001 | [10] -0.019 | [11] -0.016 | [12] 0.005 | [13] 0.012 | [14] 0.023 | [15] -0.028 | [16] -0.028

ISOC2 (UniProt Q96AB3)
Sequence of UniProt Q96AB3 (Q96AB3 whole entry, looked up): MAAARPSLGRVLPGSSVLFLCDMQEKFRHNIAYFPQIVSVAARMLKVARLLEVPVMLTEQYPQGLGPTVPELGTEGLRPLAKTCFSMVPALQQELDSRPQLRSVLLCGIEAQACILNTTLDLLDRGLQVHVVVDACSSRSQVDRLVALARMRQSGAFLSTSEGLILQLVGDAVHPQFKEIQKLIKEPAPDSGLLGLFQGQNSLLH
inactive: erlotinib -0.018 | [1] 0.003 | [2] 0.001 | [3] -0.035 | [4] -0.006 | [5] -0.072 | [6] 0.003 | [7] -0.007 | [8] -0.001 | IRAK-1-4 Inhibitor I 0.053 | ibrutinib 0.017 | [9] -0.021 | ralimetinib 0.056 | [10] 0.024 | [11] 0.014 | [12] -0.004 | [13] -0.131 | [14] 0.054 | [15] 0.041 | [16] 0.035

HMGN4 (UniProt O00479)
inactive: erlotinib 0.015 | [1] 0.238 | [2] 0.063 | [3] -0.056 | [4] 0.017 | [5] 0.048 | [6] 0.293 | [7] 0.201 | [8] -0.044 | IRAK-1-4 Inhibitor I -0.046 | ibrutinib -0.067 | [9] 0.051 | ralimetinib -0.249 | [10] 0 | [11] -0.097 | [12] -0.011 | [13] 0.016 | [14] -0.014 | [15] -0.077 | [16] 0.022

GPLD1 (UniProt P80108)
inactive: [13] -0.058 | [14] -0.187

ISL2 (UniProt Q96A47)
Sequence of UniProt Q96A47 (Q96A47 whole entry, looked up): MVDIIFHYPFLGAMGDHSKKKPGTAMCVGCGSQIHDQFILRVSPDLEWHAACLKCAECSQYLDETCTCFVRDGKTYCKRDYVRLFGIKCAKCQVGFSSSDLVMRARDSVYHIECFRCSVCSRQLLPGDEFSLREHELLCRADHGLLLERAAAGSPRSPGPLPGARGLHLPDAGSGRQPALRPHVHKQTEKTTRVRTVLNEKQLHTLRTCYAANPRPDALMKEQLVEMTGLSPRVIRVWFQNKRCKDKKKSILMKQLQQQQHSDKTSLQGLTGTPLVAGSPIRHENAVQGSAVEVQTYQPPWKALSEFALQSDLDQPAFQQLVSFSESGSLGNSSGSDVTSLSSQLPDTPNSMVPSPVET
inactive: erlotinib -0.149 | [2] 0.003 | [4] 0.032 | [5] -0.014 | IRAK-1-4 Inhibitor I 0.016 | ibrutinib 0.05 | ralimetinib 0.056 | [10] -0.089 | [11] 0.019 | [13] -0.003 | [14] -0.075 | [15] 0.01

HNRNPUL1 (UniProt M0R247)
inactive: erlotinib -0.046 | [2] 0.079 | [4] -0.049 | ibrutinib -0.045 | [11] 0.016

IMPDH2 (UniProt H0Y4R1)
inactive: [1] -0.014 | [3] 0.023 | [4] -0.118 | [5] -0.155 | [6] -0.029 | [7] 0.099 | [8] 0.076 | IRAK-1-4 Inhibitor I 0.037 | ibrutinib -0.025 | [9] -0.047 | ralimetinib -0.069 | [10] -0.112 | [12] -0.019 | [13] 0.032 | [14] -0.04 | [15] 0.062 | [16] 0.032

ITM2B (UniProt Q9Y287)
Sequence of UniProt Q9Y287 (Q9Y287 whole entry, looked up): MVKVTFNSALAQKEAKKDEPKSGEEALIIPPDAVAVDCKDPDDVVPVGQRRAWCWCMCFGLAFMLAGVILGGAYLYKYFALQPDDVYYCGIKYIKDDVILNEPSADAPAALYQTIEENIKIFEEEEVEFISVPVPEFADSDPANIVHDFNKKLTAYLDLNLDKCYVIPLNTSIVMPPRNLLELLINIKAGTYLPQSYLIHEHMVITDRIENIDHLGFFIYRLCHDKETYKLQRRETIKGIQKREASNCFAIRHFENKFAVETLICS
inactive: erlotinib -0.039 | [1] 0.225 | [2] 0.02 | [3] -0.202 | [4] 0.026 | [5] 0.005 | [6] 0.052 | IRAK-1-4 Inhibitor I 0.023 | ibrutinib -0.04 | ralimetinib 0.131 | [10] -0.106 | [11] -0.044 | [12] 0.051 | [13] -0.011 | [14] 0.019 | [15] -0.088

HOMER3 (UniProt Q9NSC5)
Sequence of UniProt Q9NSC5 (Q9NSC5 whole entry, looked up): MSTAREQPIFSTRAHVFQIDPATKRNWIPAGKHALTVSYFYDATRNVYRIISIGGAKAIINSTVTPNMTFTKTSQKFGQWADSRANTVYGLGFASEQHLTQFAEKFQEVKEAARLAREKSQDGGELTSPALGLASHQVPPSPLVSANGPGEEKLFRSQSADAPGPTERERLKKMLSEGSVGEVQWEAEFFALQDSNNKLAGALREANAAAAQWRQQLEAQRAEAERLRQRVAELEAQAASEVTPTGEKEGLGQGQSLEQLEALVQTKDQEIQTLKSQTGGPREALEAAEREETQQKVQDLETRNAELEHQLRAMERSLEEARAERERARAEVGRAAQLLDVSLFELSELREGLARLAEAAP
inactive: [4] -0.078 | ibrutinib -0.095 | [9] -0.01 | [14] -0.028 | [16] 0.048

ITGB1BP2 (UniProt Q9UKP3)
Sequence of UniProt Q9UKP3 (Q9UKP3 whole entry, looked up): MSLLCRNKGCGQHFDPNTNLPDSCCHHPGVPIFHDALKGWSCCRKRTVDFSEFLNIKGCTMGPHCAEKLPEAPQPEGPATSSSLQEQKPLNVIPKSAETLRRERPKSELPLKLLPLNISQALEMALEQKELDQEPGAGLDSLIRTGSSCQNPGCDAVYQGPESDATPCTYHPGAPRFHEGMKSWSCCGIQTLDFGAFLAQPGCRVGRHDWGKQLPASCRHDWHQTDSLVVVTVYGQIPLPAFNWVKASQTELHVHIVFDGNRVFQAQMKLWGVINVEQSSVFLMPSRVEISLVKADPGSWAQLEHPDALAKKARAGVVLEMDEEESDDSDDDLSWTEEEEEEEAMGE
inactive: [1] 0.017 | [3] -0.001 | [6] 0.039 | [7] -0.117 | [8] 0.09 | [13] 0.139

IGF2BP2 isoform 6 (UniProt Q9Y6M1)
inactive: [9] -0.031 | [16] -0.016

GYPA (UniProt P02724)
Sequence of UniProt P02724 (P02724 whole entry, looked up): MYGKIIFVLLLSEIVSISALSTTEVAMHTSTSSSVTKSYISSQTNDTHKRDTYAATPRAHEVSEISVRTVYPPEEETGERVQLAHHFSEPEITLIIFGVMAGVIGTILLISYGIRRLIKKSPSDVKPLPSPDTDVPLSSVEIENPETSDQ
inactive: erlotinib -0.109 | [1] -0.107 | [2] 0.13 | [3] 0.061 | [4] 0.059 | [5] 0.023 | [6] 0.048 | [7] -0.004 | [8] 0.043 | IRAK-1-4 Inhibitor I 0.017 | ibrutinib 0.318 | [9] 0.102 | ralimetinib -0.052 | [10] 0.054 | [11] -0.095 | [13] -0.085 | [14] 0.018 | [15] -0.037 | [16] -0.034

HNRNPL, A0A3B3ITJ4
inactive: [4] -0.086 | ibrutinib 0.033 | [9] 0.033 | [16] -0.104

HECW2 (UniProt Q9P2P5)
inactive: erlotinib -0.012 | [1] 0.009 | [2] -0.093 | [3] 0.013 | [5] -0.075 | [6] 0.023 | [7] 0.029 | [8] -0.118 | IRAK-1-4 Inhibitor I 0.082 | ralimetinib 0.106 | [10] -0.148 | [11] -0.036 | [12] 0.019 | [13] -0.091 | [14] 0.116 | [15] 0.073

HNRNPM (UniProt M0QZM1)
inactive: [1] 0.07 | [3] 0.044 | [4] 0.246 | [6] 0.066 | [7] 0.046 | [8] 0.086 | ibrutinib 0.003 | [13] 0.121 | [14] -0.068

JAK3 (UniProt P52333)
Sequence of UniProt P52333 (P52333 whole entry, looked up): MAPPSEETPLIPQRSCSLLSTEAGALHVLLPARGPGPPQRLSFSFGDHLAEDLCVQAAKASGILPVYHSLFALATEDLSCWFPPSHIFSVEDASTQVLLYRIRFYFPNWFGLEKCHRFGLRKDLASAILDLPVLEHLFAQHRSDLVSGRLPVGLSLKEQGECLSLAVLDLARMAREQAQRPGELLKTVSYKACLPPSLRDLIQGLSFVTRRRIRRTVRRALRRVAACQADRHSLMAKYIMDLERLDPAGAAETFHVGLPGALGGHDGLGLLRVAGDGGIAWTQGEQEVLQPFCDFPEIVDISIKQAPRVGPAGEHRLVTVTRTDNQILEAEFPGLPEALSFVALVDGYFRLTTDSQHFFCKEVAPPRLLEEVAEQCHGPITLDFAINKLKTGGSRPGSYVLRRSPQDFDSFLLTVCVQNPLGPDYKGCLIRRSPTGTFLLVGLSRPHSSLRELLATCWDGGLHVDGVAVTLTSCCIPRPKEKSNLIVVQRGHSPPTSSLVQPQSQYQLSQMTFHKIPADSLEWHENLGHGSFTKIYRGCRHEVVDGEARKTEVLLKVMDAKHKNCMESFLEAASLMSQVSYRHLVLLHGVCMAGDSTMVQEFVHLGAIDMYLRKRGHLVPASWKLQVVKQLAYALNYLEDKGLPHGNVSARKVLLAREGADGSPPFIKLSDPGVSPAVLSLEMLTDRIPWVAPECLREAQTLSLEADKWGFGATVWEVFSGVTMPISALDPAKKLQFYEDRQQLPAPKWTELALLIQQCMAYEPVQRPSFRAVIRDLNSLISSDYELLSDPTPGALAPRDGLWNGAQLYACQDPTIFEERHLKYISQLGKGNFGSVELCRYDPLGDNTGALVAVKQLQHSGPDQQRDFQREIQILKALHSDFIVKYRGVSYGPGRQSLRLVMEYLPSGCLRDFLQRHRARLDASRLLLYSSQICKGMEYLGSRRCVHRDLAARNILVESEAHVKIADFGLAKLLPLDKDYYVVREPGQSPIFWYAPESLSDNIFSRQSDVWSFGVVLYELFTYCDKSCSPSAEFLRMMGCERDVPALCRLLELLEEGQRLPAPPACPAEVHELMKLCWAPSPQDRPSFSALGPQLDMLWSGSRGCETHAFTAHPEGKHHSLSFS
inactive: [1] 0.037 | [3] -0.075 | [4] -0.041 | [6] 0.23 | ibrutinib 0.076 | [9] 0.056 | [14] -0.016 | [16] 0.078

GPN2 (UniProt Q9H9Y4)
Sequence of UniProt Q9H9Y4 (Q9H9Y4 whole entry, looked up): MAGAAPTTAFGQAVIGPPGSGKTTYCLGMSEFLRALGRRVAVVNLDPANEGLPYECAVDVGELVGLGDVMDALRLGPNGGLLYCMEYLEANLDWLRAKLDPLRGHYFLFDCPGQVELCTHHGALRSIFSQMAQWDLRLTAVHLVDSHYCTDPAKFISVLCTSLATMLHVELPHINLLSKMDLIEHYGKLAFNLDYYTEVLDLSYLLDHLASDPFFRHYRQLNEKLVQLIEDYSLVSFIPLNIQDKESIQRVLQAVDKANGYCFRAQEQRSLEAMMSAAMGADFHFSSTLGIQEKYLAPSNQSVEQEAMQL
active: [7] -0.241
inactive: erlotinib -0.022 | [1] 0.089 | [2] 0.032 | [3] 0.043 | [5] -0.041 | [6] -0.056 | [8] -0.062 | IRAK-1-4 Inhibitor I -0.027 | [9] -0.022 | ralimetinib 0.12 | [10] 0.028 | [11] -0.042 | [12] 0.036 | [13] 0.025 | [14] 0.067 | [15] 0.057 | [16] 0.019

HDAC3 (UniProt E7ESJ6)
inactive: [9] -0.107 | [16] -0.004

HSPBAP1 (UniProt Q96EW2)
Sequence of UniProt Q96EW2 (Q96EW2 whole entry, looked up): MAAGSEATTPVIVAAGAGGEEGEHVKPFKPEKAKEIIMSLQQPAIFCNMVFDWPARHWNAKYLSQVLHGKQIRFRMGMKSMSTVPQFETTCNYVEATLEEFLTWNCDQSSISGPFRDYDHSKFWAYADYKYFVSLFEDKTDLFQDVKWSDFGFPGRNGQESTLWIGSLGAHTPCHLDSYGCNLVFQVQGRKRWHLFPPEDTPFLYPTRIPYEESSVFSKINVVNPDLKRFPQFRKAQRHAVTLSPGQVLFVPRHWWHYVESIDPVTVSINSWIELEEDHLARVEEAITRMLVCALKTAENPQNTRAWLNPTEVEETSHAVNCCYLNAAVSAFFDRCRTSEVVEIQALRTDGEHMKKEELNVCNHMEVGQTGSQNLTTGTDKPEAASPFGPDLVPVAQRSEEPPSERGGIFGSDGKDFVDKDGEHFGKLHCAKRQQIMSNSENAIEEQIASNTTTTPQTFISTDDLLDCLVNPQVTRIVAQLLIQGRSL
inactive: erlotinib 0.064 | [2] -0.098 | [4] -0.079 | [5] -0.072 | [7] 0.002 | [8] 0.031 | IRAK-1-4 Inhibitor I -0.002 | ibrutinib -0.008 | [9] 0.039 | ralimetinib -0.056 | [10] -0.095 | [11] 0.038 | [12] -0.214 | [13] -0.324 | [14] 0.002 | [15] 0.084 | [16] 0.084

HMGA1 isoform 2 (UniProt P17096)
Sequence of UniProt P17096 (P17096 whole entry, looked up): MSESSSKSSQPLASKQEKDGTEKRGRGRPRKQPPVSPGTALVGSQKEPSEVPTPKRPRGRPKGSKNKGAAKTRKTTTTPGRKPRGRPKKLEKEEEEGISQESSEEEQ
inactive: erlotinib 0.042 | [2] -0.043 | [5] 0.022 | IRAK-1-4 Inhibitor I 0 | [9] 0.053 | ralimetinib -0.122 | [10] 0.088 | [11] -0.029 | [12] 0.047 | [13] -0.229 | [14] -0.034 | [15] 0.054 | [16] 0.01
